# Test results reported in PubChem BioAssay.
# Several values for one entry are separate records, joined by “and”; a condition that tells them apart may be missing. Equal entries are not always repeated. Activity calls are given as the source filed them.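 How the source made its calls, unless noted: active means compounds whose cell count with miR-34 switched on is under 0.7 times the count with it off; inactive means the rest.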
# Legend:
# [1] = sensitizers of A549 cells to miR-34 induction, primary screen, imaging, A549 dox-inducible miR-34, nuclei and caspase counts (AID 1347080); conditions: A549 miR-34 inducible, Hoechst nuclei count, 48 h
# [2] = survival rescue of mitochondrial mutant cells in low glucose, primary screen, MELAS cybrids, Rieske KO mouse fibroblasts, CellTiter-Glo (AID 1508586;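 active means mean z-score across replicates of 1.96 or higher in either the MELAS or the Rieske mutant cell line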;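 further: z relative to plate mean and SD of compound and empty wells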)
# [3] = viability rescue of complex I mutant cybrids, primary screen, cell-based, galactose medium, ATP luminescence (AID 1645843;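 active means z-score of at least 1.8 in each of two replicates, scored against plate mean and spread of sample wells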;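 further: positive z means more ATP and so rescue of galactose-driven cybrid death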); conditions: complex I mutant cybrid cells, 72 h, stronger effect = higher value
# [4] = hESC survival regulators, cell-based (AID 493140; call rule not given here;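 further: cells exposed to compounds for four days before counting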); conditions: human embryonic stem cell survival screen; stronger effect = higher value
# [5] = liver-stage malaria parasite growth inhibition, primary screen, cell-based, HepG2, luciferase luminescence, HepG2 viability (AID 624349; in the data active means parasite load remaining mostly below about 12%, no sharp cut-off; inactive means mostly above about 10%;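 further: 100% = mean of DMSO negative control wells on the same plate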); conditions: P. berghei liver stage in HepG2, luciferase luminescence, concentration not given here; parasite load remaining: stronger effect = lower value; viability: measured here: HepG2 viability without parasites
# [6] = molecular target: NAD(+) hydrolase SARM1 (Homo sapiens) (UniProt Q6SZW1); assay: SARM1 TIR NADase inhibitors, cell lysate, NAD-Glo luminescence (AID 1508614;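 active means compound whose remaining NAD level is above about 45 nM, limit read from the data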); conditions: SAM-TIR HEK293T lysate NADase, at 1 µM, stronger effect = higher value
# [7] = stronger effect = lower value, cell number ratio, induced over uninduced
# [8] = measured here: relative caspase fold change +Dox/-Dox
# [9] = measured here: total cells with miR-34 induction, stronger effect = lower value
# [10] = measured here: total cells without miR-34 induction
# [11] = MELAS cybrid survival, CellTiter-Glo 48 h, stronger effect = higher value
# [12] = Rieske KO mouse fibroblast survival, CellTiter-Glo 72 h
# NAD(+) hydrolase SARM1 (Homo sapiens), sequence (Q6SZW1 whole entry, looked up): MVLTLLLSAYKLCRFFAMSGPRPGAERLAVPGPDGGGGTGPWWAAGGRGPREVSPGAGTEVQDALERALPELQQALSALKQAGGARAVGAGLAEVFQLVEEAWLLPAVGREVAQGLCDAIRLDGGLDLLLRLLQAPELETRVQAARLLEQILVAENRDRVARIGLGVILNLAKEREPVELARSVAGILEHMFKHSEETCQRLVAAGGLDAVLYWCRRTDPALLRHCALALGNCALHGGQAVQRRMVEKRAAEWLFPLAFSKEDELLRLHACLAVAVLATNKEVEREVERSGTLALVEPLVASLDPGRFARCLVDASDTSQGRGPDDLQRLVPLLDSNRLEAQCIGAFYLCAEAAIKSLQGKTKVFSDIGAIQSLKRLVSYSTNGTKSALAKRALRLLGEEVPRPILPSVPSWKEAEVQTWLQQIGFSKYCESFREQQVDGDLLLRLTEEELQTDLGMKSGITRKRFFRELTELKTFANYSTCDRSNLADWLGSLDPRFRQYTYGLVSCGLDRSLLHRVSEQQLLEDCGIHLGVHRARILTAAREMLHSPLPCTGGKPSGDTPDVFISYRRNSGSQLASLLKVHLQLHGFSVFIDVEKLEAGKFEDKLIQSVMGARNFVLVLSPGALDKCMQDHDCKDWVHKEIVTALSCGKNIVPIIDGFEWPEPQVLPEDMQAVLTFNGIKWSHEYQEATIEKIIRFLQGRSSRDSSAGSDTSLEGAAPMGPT
Compound,"fold change [1, 7]","fold change [1, 8]","cell count [1, 9]","cell count [1, 10]","z-score [2, 11]","z-score [2, 12]",z-score [3],survival [4],parasite load remaining [5],viability [5],remaining NAD [6]
Cc1nsc(NC(=O)N2CCCCC2c2nc(C(C)C)no2)n1 (centres undefined),0.906 (inactive),1.98,9100,10000,-0.274 (inactive),-0.381,-0.525 (inactive),,,,
CC(C)c1nc(CN(C)C(=O)NC(C(=O)NC(Cc2ccccc2)CC(O)C(Cc2ccccc2)NC(=O)OCc2cncs2)C(C)C)cs1 (centres undefined),0.948 (inactive) and 0.95 (inactive),1.44 and 0.946,7230 and 6000,7630 and 6320,-0.434 (inactive),0.643,-0.03 (inactive),,,,
CO[C@@]1(NC(=O)C2SC(=C(C(N)=O)C(=O)O)S2)C(=O)N2C(C(=O)O)=C(CSc3nnnn3C)CS[C@@H]21 (some centres undefined),0.873 (inactive),1.71,8700,9980,-0.492 (inactive),-0.132,,11.4 (inactive),165% (inactive) and 73.4% (inactive),107% and 73.9%,10 nM (inactive)
